Pol beta inh: DNA polymerase beta (human) inhibition. P06746. Pol beta primer extension/strand displacement, fluorescence kinetic. Potency, µM (highest dose often 114 µM), inactives show top-dose activity change, negative = inhibition, hits mostly inhibitors. actives 1.3% (n = 340,000); note: % is set by controls: 0 for no effect and ±100 for the full control effect
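Human Pol beta at 10 nM; strand-displacement substrate 50 nM final. Compound exposure 15 min at room temperature before start, reaction 10 min at room temperature.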
POLI inh: inhibitors of human DNA polymerase iota; AID 588590; Q9UNA4; Potency, µM (doses to about 115 µM), inactives show top-dose activity, negative = inhibition, actives largely listed as inhibitors; Pol iota fluorescent replication assay, 10 min; actives 1% (n = 390,000)
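Pol iota at 10 nM preincubated 15 min with compounds at room temperature; reaction started with fluorescent substrate, 50 nM final. Fluorescence read kinetically at 0 and 10 min; buffer-only wells as negative control.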
Pol kappa inh: blocks human DNA polymerase kappa activity | Potency, µM (highest dose often 107 µM), without a hit: at the top dose activity, negative = inhibition, usual class: inhibitors | actives 0.53% (n = 400,000) | purified Pol kappa, fluorescent DNA synthesis assay, 10 min; note: % is set by controls: 0 for no effect and ±100 for the full control effect
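Kinetic fluorescence screen: compound preincubated 15 min RT with 10 nM enzyme; 50 nM substrate (final) initiates; reads at 0/10 min.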
FEN1 inh: human FEN1 inhibition; actives 0.35% (n = 390,000); Potency, µM (doses to about 114 µM), inactives show at the top dose activity change, negative = inhibition, most hits filed as inhibitors; Recombinant FEN1 flap cleavage, fluorescence, 15 min; P39748; note: % is set by controls: 0 for no effect and ±100 for the full control effect; nearly all actives have a fitted effect of over 65% in size
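Quantitative HTS format: each compound was titrated, incubated with 10 nM nuclease for 15 min at room temperature, then challenged with flap substrate at 50 nM final. Signal change over 15 min gave concentration–effect curves.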
Pol eta inh: blocks human DNA polymerase eta activity. recombinant Pol eta, fluorescent DNA replication assay. Potency, µM (series often up to 114 µM), for the others: at the highest dose activity change, negative = inhibition, usual class: inhibitors. actives 1.2% (n = 390,000). AID 588591; note: % is set by controls: 0 for no effect and ±100 for the full control effect
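Fluorescent replication assay: 50 nM final substrate added after a 15 min room-temperature compound preincubation with 10 nM enzyme. Signal taken at 0 min and again at 10 min.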
WRN inhibitor: WRN helicase (human) inhibition | WRN helicase unwinding, fluorescent forked duplex, kinetic | Potency, µM (series often up to 114 µM), without a hit: top-dose activity change, negative = inhibition, most hits filed as inhibitors | actives 0.46% (n = 360,000) | AID 651768; note: % is set by controls: 0 for no effect and ±100 for the full control effect; nearly all actives have a fitted effect of over 55% in size
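Kinetic fluorescence helicase assay: unwinding of a quenched forked DNA duplex (100 nM final) with 2 mM ATP final raises red fluorescence (525/598 nm). Compounds sat 15 min at room temperature with 20 nM WRN beforehand.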
Numbers without * were called inactive; i = inactive; ? = inconclusive; / = not tested or not shown; [ ] = dose if it differs, or a comment. Shown are actives, neighbours in structure and some others; about 2.4% of the full set was active somewhere. Calls come from the whole dose curve; as a rule, active = well fitted curve in the direction sought with a large enough effect; inconclusive = small, poorly fitted or top-dose-only effect, or another doubt; inactive = no such curve, though single readings can be large; an effect the other way counts as inactive or inconclusive. Potency is the fitted concentration of half-maximal effect.

SMILES | Pol beta inh | POLI inh | Pol kappa inh | FEN1 inh | Pol eta inh | WRN inhibitor
CCc1ccc([C@@H]2CC=C(C(=O)O)[C@H](c3ccccc3)N2S(=O)(=O)c2ccc(C)cc2)cc1 | / | -13% | -25% | 8% | 2% | -7%
C#CCSc1nsc(SCC#C)c1C#N | 45µM* | 20µM* | ? | ? | 18µM* | 50µM*
CCN(CC)CCN(C(=O)c1ccco1)c1nc2cc(C)cc(C)c2s1 | 56µM* | -24% | -21% | -6% | -4% | /
CC(=O)c1ccc(NC(=O)CN2C(=O)CCc3ccccc32)cc1 | -12% | 36% | -7% | 8% | -10% | /
CCn1c(SCC(=O)Nc2oc(-c3ccccc3)c(-c3ccccc3)c2C#N)nnc1-c1ccncc1 | 0% | ? | ? | -18% | 71µM* | -6%[11.6 µM]
C=CCN1C=C2C(=O)C(C)(OC(=O)CCC(=O)OC)C(=O)C=C2C=C1C1CC1 (stereo unspecified) | -15% | 85% | -5% | 5% | -4% | -2%
Cc1cccc(-c2nnn3c2nc(NCCc2ccc(S(N)(=O)=O)cc2)c2ccccc23)c1 | 10µM* | ? | 0% | -2% | ? | -33%
C[N+](C)(CCCCCI)c1ccc(/C=C/c2nc3ccccc3s2)cc1 | / | 79µM* | 45µM* | ? | / | /
Cc1ccc(/C=N/n2c(C)cc(C)c(C#N)c2=O)o1 | -1% | 2% | -1% | -2% | -16% | -3%
O=C(N/N=C/C(Cl)=C/c1ccc([N+](=O)[O-])cc1)C(=O)Nc1cccc(C(=O)O)c1 | ? | ? | 12% | -17% | 50µM* | -6%
N=C1/C(=C\c2ccc(-c3cc(Cl)cc(Cl)c3)o2)C(=O)N=C2SC=C(c3ccccc3)N12 | -20% | ? | -15% | 7% | -9% | 1%
CCCN1C(=O)/C(=C\C=C2/Sc3ccccc3N2CC)SC1=S | -3% | / | / | / | / | /
Cc1ccc(C2=NN(C(=O)CCCC(=O)O)C(c3ccco3)C2)cc1 (stereo unspecified) | 89µM* | 65% | -1% | 3% | -12% | -7%
C(#Cc1ccccc1)C[N+]1(CC#Cc2ccccc2)CCCC1 | 47% | 24% | 0% | 1% | 1% | 1%
Cn1cnnc1SCC(=O)Nc1nc(-c2ccccc2)cs1 | 16µM* | 38% | -5% | 0% | -10% | -6%
COc1cc(C(=O)Nc2ccc(C)c(S(=O)(=O)N(C)C)c2)ccc1OCC(=O)N1CCOCC1 | / | 50µM* | -9% | 1% | ? | 3%[11.6 µM]
Cc1ccc2[nH]c(-c3ccc(F)cc3F)cc(=O)c2c1 | / | / | -14% | / | / | /
C#Cc1ccc([C@@H]2C=C(C(=O)O)O[C@H](OCc3ccc(CO)cc3)C2)cc1 | 22µM* | ? | ? | 12% | 40µM* | -31%
Oc1ccccc1Oc1ncc(Br)c(Cl)n1 | 22µM* | 50µM* | -40% | -18% | -3% | -6%[11.6 µM]
O=S(=O)(c1ccccc1)c1cc(O)ccc1O | ? | 47% | 2% | 11% | -18% | -15%
COc1cc2c(NC3CCN(C(C)C)CC3)nc(N3CCCN(C)CC3)nc2cc1OCCCN1CCCC1 | / | ? | -34% | 22µM* | / | /
CCOC(=O)c1c(C)[nH]c(C)c1S(=O)(=O)N1CCC(C(=O)NCc2ccc(F)cc2)CC1 | -7% | -1% | -9% | 20% | -4% | /
CCc1nnc(NC(=O)c2ccc(Cl)c(S(=O)(=O)N3CCc4ccccc43)c2)s1 | 20µM* | ? | -24% | -2% | ? | -19%
O=S(=O)(Nc1nccs1)c1cc(Cl)ccc1Cl | -2% | ? | 0% | 3% | 25µM* | -12%[57.1 µM]
CC(=O)c1ccc(N2CCN(c3ncnc4onc(-c5ccc(Cl)cc5)c34)CC2)cc1 | 2% | 46% | -2% | 12% | -25% | /
Cc1cccc(OCCn2nnc3sc4c(c3c2=O)CCCC4)c1 | 20µM* | ? | -24% | -13% | / | /
COc1ccc(C)cc1-n1nnnc1SCC(=O)NC(=O)NCc1ccco1 | 14µM* | 28µM* | ? | 2% | 89µM* | -3%[11.6 µM]

Assay outcomes: PubChem BioAssay, National Center for Advancing Translational Sciences (NCATS)
